# Measured values as given in ChEMBL document CHEMBL1961873, “Compounds: GSK PKIS; Assays: Nanosyn kinase panel” (2012).
# Target: T1, Testis-specific serine/threonine-protein kinase 1 (Homo sapiens) (UniProt Q9BXA7)
# T1 sequence (whole entry): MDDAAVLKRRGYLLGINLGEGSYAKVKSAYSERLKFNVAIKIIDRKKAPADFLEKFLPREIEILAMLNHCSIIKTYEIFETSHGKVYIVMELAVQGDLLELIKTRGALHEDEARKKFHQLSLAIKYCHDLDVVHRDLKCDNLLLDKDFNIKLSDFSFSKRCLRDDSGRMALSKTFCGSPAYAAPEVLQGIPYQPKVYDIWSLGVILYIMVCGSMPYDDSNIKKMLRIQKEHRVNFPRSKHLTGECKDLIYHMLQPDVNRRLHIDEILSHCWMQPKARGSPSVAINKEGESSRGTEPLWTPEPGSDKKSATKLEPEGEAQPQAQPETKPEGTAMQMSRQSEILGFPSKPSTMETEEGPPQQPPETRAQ
# Settings: at 0.1 µM
# 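Further: mean percent inhibition of TSSK1, from the GSK PKIS screening dataset.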
row,SMILES,inhibition
1,Clc1ccc(CNc2nccc(-c3cnn4ncccc34)n2)cc1,0.5%
2,CN(c1ccc(NC(=O)Nc2c(Cl)cccc2Cl)cc1)c1ccnc(Nc2cccc(CS(C)(=O)=O)c2)n1,1.9%
3,Cc1ccc(NC(=O)c2ccoc2)cc1-c1ccc(C(=O)NCC2CC2)cc1,1.46%
4,FC(F)(F)c1cccc(Nc2nccc(-c3cnn4nc(-c5ccccc5)ccc34)n2)c1,1.23%
5,CN(C)c1ccc2c(c1)/C(=C/Nc1ccc(S(N)(=O)=O)cc1)C(=O)N2,2.84%
6,C/C(Nc1ccc(S(N)(=O)=O)cc1)=C1/C(=O)Nc2ccccc21,0.79%
7,COc1cc(N2CCN(C(C)C)CC2)ccc1Nc1nc(Nc2ccc(F)cc2C(=O)NC[C@@H](O)CO)c2cc[nH]c2n1,45.9%
8,Nc1nccc(-c2c(-c3ccc(F)cc3)ncn2C2CCC(O)CC2)n1 (centres undefined),-2.82%
9,N#Cc1ccc(Oc2nccc(-c3c(-c4ccc(F)cc4)ncn3C3CCNCC3)n2)cc1,3.77%
10,C[C@@H](Oc1cc(-n2cnc3ccc(OCC4CCN(C)CC4)cc32)sc1C(N)=O)c1ccccc1Cl,6.84%
11,Fc1ccc(-c2c(-c3ccncc3)nc3n2CCS3)cc1,2.46%
12,O=C(Nc1n[nH]c2cc(-c3cc(F)ccc3F)ccc12)C1CC1,2.75%
13,CCS(=O)(=O)c1ccc(OC)c(Nc2ncc(-c3ccccc3Cl)o2)c1,4.33%
14,O=C(Nc1n[nH]c2nc(-c3ccco3)ccc12)C1CC1,1.99%
15,NS(=O)(=O)c1ccc(Nc2cc(-c3ccc(O)c(F)c3)n[nH]2)cc1,-1.37%
16,O=C1Nc2ccccc2/C1=C/Nc1ccc(-n2cncn2)cc1,4.37%
17,Fc1ccc(-c2ncn(C3CCNCC3)c2-c2ccnc(Oc3ccc(F)c(F)c3)n2)cc1,1.98%

row,SMILES,inhibition
1,COc1cc(C)c(N(C)C(=O)CN(C)C)cc1Nc1nc(Nc2cccc(F)c2C(N)=O)c2cc[nH]c2n1,3.79%
2,COc1ccc(-c2ccc3c(NC(=O)C4CC4)n[nH]c3n2)cc1,2.89%
3,COc1cc(Nc2ncc3c(C)nc(-c4cccc(Oc5ccccc5)c4)n3n2)cc(OC)c1OC,3.11%
4,COc1cc(Nc2ncc3c(C)nc(-c4cccc(C(F)(F)F)c4)n3n2)cc(OC)c1OC,4.46%
5,c1ccc(-c2n[nH]cc2-c2ccnc(-c3ccc(OCCN4CCOCC4)cc3)c2)nc1,-1.9%
6,CCc1cccc(CC)c1/C=C/c1cncc(C(=O)NC)c1,1.47%
7,NS(=O)(=O)c1ccc(N/N=C2\C(=O)Nc3ccc(-c4cnco4)cc32)cc1,2.73%
8,COc1cc2ncn(-c3cc(OCc4ccccc4C(F)(F)F)c(C(C)=O)s3)c2cc1OC,2.55%
9,COc1cccc(-n2cnc3c(N/N=C/c4ccncc4)ncnc32)c1,0.41%
10,NS(=O)(=O)c1ccc(N/N=C2\C(=O)Nc3ccc(C(=O)NCCCn4ccnc4)cc32)cc1,7.1%
11,Fc1ccc(-c2ncn(C3CCNCC3)c2-c2ccnc(Oc3ccc4c(c3)OCO4)n2)cc1,4.2%
12,COc1cc(Nc2ncc(-c3ccccc3)o2)cc(OC)c1OC,0.03%
13,Fc1ccc(-c2ncn(C3CCNCC3)c2-c2ccnc(Oc3ccc(Oc4ccccc4)cc3)n2)cc1,4.18%
14,O=C(Nc1ccc(Oc2ccc3[nH]c(NC(=O)c4ccccc4)nc3c2)cc1)Nc1cc(C(F)(F)F)ccc1F,2.04%
15,Cc1ccc(C(=O)NC(C)C)cc1-c1ccc(C(=O)NCC2CC2)cc1,-1.97%
16,NC(=O)c1ccc(Oc2nccc(-c3c(-c4ccc(F)cc4)ncn3C3CCNCC3)n2)cc1,4.45%
17,NC(=O)Cc1ccccc1Oc1nccc(-c2c(-c3ccc(F)cc3)ncn2C2CCNCC2)n1,2.65%
